CYP2C9 act – human CYP2C9 activators, primary screen, biochemical, luminescence; Cytochrome P450 2C9 (Homo sapiens), P11712; recombinant CYP2C9, luciferin-H conversion; hits give high values; factor 1 = untreated enzyme, 0 = blocked; activation factor at 5 µM; 96,000 tested, 1.4% active;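 active = activation factor of 2 or more for CYP2C9 at a 5 µM dose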;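 also: 0 = sulfaphenazole-blocked wells and 1 = vehicle-only wells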
CYP2C19 activ – human CYP2C19 activators, primary screen, biochemical, luminescence; AID 1025, 2008; activation factor at 5 µM; recombinant CYP2C19, luciferin-H EGE luminescence; hits give high values; 0 = fully inhibited enzyme, 1 = untreated enzyme; 96,000 tested, under 10 active;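 active = activation factor of at least 2 at 5 µM in the primary screen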;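 also: 0 = wells with 2.5 mM tranylcypromine and 1 = vehicle-only wells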
Target sequence (P33261 whole entry, looked up): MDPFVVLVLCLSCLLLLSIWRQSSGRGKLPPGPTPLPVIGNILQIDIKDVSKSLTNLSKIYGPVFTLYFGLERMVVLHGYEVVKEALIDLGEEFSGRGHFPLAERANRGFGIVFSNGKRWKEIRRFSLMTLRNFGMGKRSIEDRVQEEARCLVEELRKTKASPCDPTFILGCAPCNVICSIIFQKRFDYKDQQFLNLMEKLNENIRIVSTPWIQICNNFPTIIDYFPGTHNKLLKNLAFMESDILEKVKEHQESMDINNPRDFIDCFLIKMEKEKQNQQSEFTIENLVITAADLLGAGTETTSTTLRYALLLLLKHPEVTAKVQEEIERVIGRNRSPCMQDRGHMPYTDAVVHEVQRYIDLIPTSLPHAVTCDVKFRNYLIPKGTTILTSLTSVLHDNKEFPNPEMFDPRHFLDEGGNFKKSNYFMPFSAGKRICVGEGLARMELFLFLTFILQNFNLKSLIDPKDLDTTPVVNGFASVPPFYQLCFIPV
CYP2C9 inhib – blockers of cytochrome P450 2C9 activity – biochemical, luminescence, ADME assay, primary screen. CYP2C9 Supersomes, luciferin-H conversion. inhibition, % at 5 µM. 96,000 tested, 20% active. AID 777, 2007;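 active = blocking of liver enzyme CYP2C9 beyond about 50% at 5 µM, limit read from the data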
CYP2C19 inh – blockers of cytochrome P450 2C19 activity – biochemical, luminescence, ADME assay, primary screen | CYP2C19 Supersomes, luciferin-H EGE luminescence, 30 min | 96,000 tested, 21% active | P33261 | AID 778, 2007 | inhibition, % at 5 µM;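 active = CYP2C19 inhibition above a set limit at 5 µM in the primary screen, cut at about 50% in these data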;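 also: plate controls were negative control wells for no effect and 2.5 mM tranylcypromine positive control for full effect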
Cav32 inh – Cav3.2 calcium influx blockers – cell-based, Fluo-4 calcium fluorescence, FDSS, MLSMR library, primary screen | Voltage-dependent T-type calcium channel subunit alpha-1H (Homo sapiens), O95180 | Cav3.2-expressing cells; hits give low values | B-score at 10 µM | 100,000 tested, 4% active | AID 449739, 2010;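 active = single-dose well whose peak fluorescence ratio is a statistical outlier from its plate by either plate-standardised score or position-corrected B-score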
* = called active by the depositor; . = no result given. Most compounds without a hit are left out; they make up all but 27% or so of the library.

SMILES | CYP2C9 act | CYP2C19 activ | CYP2C9 inhib | CYP2C19 inh | Cav32 inh
CC/C(=C\C1CCCCC1)C(NP(=O)(c1ccccc1)c1ccccc1)c1ccccc1 (centres undefined) | . | . | . | . | -1.28
O=C(CN(C1CCCCC1)S(=O)(=O)c1ccccc1)NCc1ccco1 | . | . | . | . | 1.52
Cc1nc2sc(C(c3cccs3)N3CC(C)CC(C)C3)c(O)n2n1 (centres undefined) | 1.1 | 0.3 | -14.4 | 67.4* | 1.06
Cc1nc(OCC(=O)c2ccc(Cl)cc2)c(C#N)c2c1COC(C)(C)C2 | 0.8 | 0.5 | 18.0 | 51.7* | 0.833
COCCNS(=O)(=O)c1cc(-c2nn(C)c(=O)c3ccccc23)ccc1C | 0.3 | 0.4 | 69.9* | 57.1* | 0.683
N#C/C(=C/c1ccc(Sc2nc3ccccc3[nH]2)o1)c1cccc(F)c1 | 0 | 0.1 | 95.1* | 92.2* | -4.45*
CCOC(=O)C1=C(C)OC(N)=C(C#N)C1c1cc2c(cc1Br)OCO2 (centres undefined) | 0.6 | 0.1 | 41.5 | 93.3* | -1.02
O=C(c1ccco1)N1CCN(Cc2nc3ccc([N+](=O)[O-])cc3c(=O)n2-c2ccccc2F)CC1 | 0.7 | 0.7 | 29.1 | 28.2 | 1.42
Cc1ccccc1C(=O)c1cccn1CC(=O)NCc1ccc2c(c1)OCO2 | 0.3 | 0.4 | 73.7* | 61.7* | -2.14
O=C(O)c1ccc(C(=O)Nc2cccc(NC(=O)C3CCCO3)c2)cc1 (centres undefined) | 1 | 1 | 1.2 | -2.8 | 0.0383
Cc1ccc(NS(=O)(=O)c2ccc(OCC(=O)N3CCOCC3)cc2)cc1 | 0.5 | 0.4 | 47.2 | 56.8* | 0.341
COC(=O)C(CC(C)C)Oc1ccc2c(C)cc(=O)oc2c1 (centres undefined) | 0.4 | 0.8 | 64.7* | 19.8 | 0.148
COc1ccc(NC2CC(=O)N(c3cccc(C)c3)C2=O)cc1 (centres undefined) | 0.9 | 0.4 | 12.6 | 59.9* | -0.0231
CC(=O)NCCc1ccc(S(=O)(=O)NC2OC(=O)c3ccccc32)cc1 (centres undefined) | 1.1 | 1.2 | -13.8 | -19.0 | .
O=S1(=O)C=C(Sc2nc3cc(Cl)ccc3o2)c2ccccc21 | 0.9 | 0.3 | 6.5 | 65.6* | 1.04
O=[N+]([O-])c1cc(-c2csc(NC(CO)c3nc4ccccc4n3CCOCCO)n2)ccc1Cl (centres undefined) | . | . | . | . | 0.137
COc1cc(-c2cn(S(=O)(=O)c3cccc4nsnc34)nc2N)cc(OC)c1OC | 0.1 | 0 | 87.6* | 95.6* | 0.0632
CCCCC(NC(=O)c1ccc(Cl)cc1)C(=O)O (centres undefined) | 0.7 | 1.1 | 30.2 | -6.1 | -0.0385
CCOC(=O)c1cc(-c2ccc(N)cc2)sc1N | 0.4 | 0.5 | 58.7* | 54.4* | 0.383
O=C(Nc1ccccc1)N(CCCN1CCOCC1)Cc1cccs1 | 1 | 0.9 | 4.2 | 13.8 | 0.492
O=C(Nc1ccc2nc(-c3ccc(Br)o3)[nH]c2c1)c1cccs1 | 0.3 | 0.5 | 66.7* | 45.2 | .
COC(=O)CNC(=O)COC(=O)c1cc(Cl)cc(Cl)c1N | . | . | . | . | 0.138
CC(C)OCCCNC(=O)C1CCC(=O)N1C(C)C (centres undefined) | 1.1 | 1.1 | -7.9 | -7.2 | 0.643
O=C(NC1CCCCC1)N1CCN(CCc2ccccc2)CC1 | 1 | 1 | 0.4 | 2.0 | 0.739
N#Cc1cc2c(nc1SCc1nc3ccccc3[nH]1)CCC2 | 0.7 | 0.8 | 27.6 | 19.3 | -0.774
COc1ccc(NC(=O)C2CC(=O)OC23CCOC(C)(C)C3)cc1 (centres undefined) | 0.8 | 0.4 | 15.2 | 57.4* | 0.568
C=CCn1c(=N)c(C(=O)NCCCOC)cc2c(=O)n3cc(C)ccc3nc21 | 0.9 | 1 | 10.7 | -2.1 | .
